Measurements taken from PubChem BioAssay (EPA / NIEHS).
Several values for one entry are separate records, joined by “and”; a condition that tells them apart may be missing. Identical values can stand only once. Results filed as inconclusive are left out. Activity calls are given as the source filed them. Rule for the calls, unless noted: active = hit-call score of the fitted dose curve at least 0.9, where 1 is the maximum; inconclusive = response in the unintended direction; inactive = score below 0.9.

Read-out: UDP glucuronosyltransferase (UGT1A1), UGT1A1 (gene 54658)
Test: LTEA_HepaRG_UGT1A1: Life Technologies and Expression Analysis (LTEA) Assay for UDP glucuronosyltransferase (UGT1A1) using HepaRG (AID 2283538; active = hit-call score of the fitted dose curve at least 0.9, where 1 is the maximum; inactive = score below 0.9)
Settings: mRNA level, 48 h; actives raise or lower the signal
Summary of the method: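 HepaRG cells, 0.5% DMSO vehicle, 48 h exposure in serum-free induction medium to 8-point half-log series topping at 100 uM, in duplicate. UGT1A1 mRNA by Fluidigm qRT-PCR, normalized to ACTB/GAPDH/POLR2A; bidirectional fit versus DMSO.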
With `CCCCCCCCCCCCCCC` the AC50 was 19.8 µM (active).
For `N=C(N)c1ccc(OCCCCCOc2ccc(C(=N)N)cc2)cc1`, the AC50 was 4.48 µM (active).
With `CCC(C)c1ccccc1O` (centres undefined) the outcome was “inactive”.
In the case of `O=C(CCCN1CCC(O)(c2ccc(Cl)cc2)CC1)c1ccc(F)cc1`, the AC50 is reported as 79.3 µM (active).
In the case of `CCCCCCCCCCCCOS(=O)(=O)O`, the AC50 is reported as 91.7 µM (active).
For `CC(=O)Nc1ccc(O)cc1`, the outcome was “inactive”.
In the case of `OCC(CO)(CBr)CBr`, the outcome is reported as “inactive”.
In the case of `CCCCC=O`, the outcome is reported as “inactive”.
In the case of `CCCCc1oc2ccccc2c1C(=O)c1cc(I)c(OCCN(CC)CC)c(I)c1`, the AC50 is reported as 60.7 µM (active).
In the case of `CN(Cc1cnc2nc(N)nc(N)c2n1)c1ccc(C(=O)N[C@@H](CCC(=O)O)C(=O)O)cc1`, the outcome is reported as “inactive”.
For `CS(=O)(=O)c1ccc([C@@H](CC2CCCC2)C(=O)Nc2cnccn2)cc1Cl`, the AC50 was 12.2 µM (active).
With `O=C1NS(=O)(=O)c2ccccc21` the outcome was “inactive”.
With `Cc1[nH]nc2c1N=C(c1ccccc1Cl)c1cc([N+](=O)[O-])ccc1N2` the outcome was “inactive”.
In the case of `CN(C)CCOC(c1ccccc1)c1ccccc1`, the outcome is reported as “inactive”.
In the case of `CCCCC(CC)C(=O)O` (centres undefined), the outcome is reported as “inactive”.
With `O=C(c1ccccc1)c1ccccc1` the AC50 was 4.85 µM (active).

Read-out: X-box binding protein 1 (XBP1), XBP1 (gene 7494)
Test: LTEA_HepaRG_XBP1: Life Technologies and Expression Analysis (LTEA) Assay for X-box binding protein 1 (XBP1) using HepaRG (AID 2283540; active = hit-call score of the fitted dose curve at least 0.9, where 1 is the maximum; inactive = score below 0.9)
Settings: mRNA level, 48 h; actives raise or lower the signal
Summary of the method: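 XBP1 transcript by qRT-PCR (housekeeping-normalized: ACTB, GAPDH, POLR2A) after 48 h chemical treatment of HepaRG cells, 8-point half-log series topping at 100 uM, vehicle 0.5% DMSO. Gain and loss of signal fitted relative to DMSO.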
For `CCCCCCCCCCCCCCC`, the outcome was “inactive”.
For `N=C(N)c1ccc(OCCCCCOc2ccc(C(=N)N)cc2)cc1`, the AC50 was 28.5 µM (active).
With `CCC(C)c1ccccc1O` (centres undefined) the outcome was “inactive”.
For `O=C(CCCN1CCC(O)(c2ccc(Cl)cc2)CC1)c1ccc(F)cc1`, the outcome was “inactive”.
With `CCCCCCCCCCCCOS(=O)(=O)O` the outcome was “inactive”.
For `CC(=O)Nc1ccc(O)cc1`, the outcome was “inactive”.
For `OCC(CO)(CBr)CBr`, the outcome was “inactive”.
In the case of `CCCCC=O`, the outcome is reported as “inactive”.
For `CCCCc1oc2ccccc2c1C(=O)c1cc(I)c(OCCN(CC)CC)c(I)c1`, the outcome was “inactive”.
In the case of `CN(Cc1cnc2nc(N)nc(N)c2n1)c1ccc(C(=O)N[C@@H](CCC(=O)O)C(=O)O)cc1`, the AC50 is reported as 0.0944 µM (active).
With `CS(=O)(=O)c1ccc([C@@H](CC2CCCC2)C(=O)Nc2cnccn2)cc1Cl` the outcome was “inactive”.
In the case of `O=C1NS(=O)(=O)c2ccccc21`, the outcome is reported as “inactive”.
With `Cc1[nH]nc2c1N=C(c1ccccc1Cl)c1cc([N+](=O)[O-])ccc1N2` the AC50 was 3.64 µM (active).
For `CN(C)CCOC(c1ccccc1)c1ccccc1`, the outcome was “inactive”.
With `CCCCC(CC)C(=O)O` (centres undefined) the outcome was “inactive”.
For `O=C(c1ccccc1)c1ccccc1`, the outcome was “inactive”.

Read-out: not listed separately
Test: LTEA_HepaRG_LDH_cytotoxicity: Cytotoxicity Assessment in the Life Technologies and Expression Analysis (LTEA) Assay (AID 2283563);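 for AC50: LDH activity released into spent culture medium as a marker of cell death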
Settings: not given
Summary of the method: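 LDH release into culture medium read after 48 h chemical treatment of HepaRG cells. Duplicate wells, eight-point half-log series topping at 100 uM, 0.5% DMSO vehicle and baseline.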
In the case of `CCCCCCCCCCCCCCC`, the outcome is reported as “inactive”.
For `N=C(N)c1ccc(OCCCCCOc2ccc(C(=N)N)cc2)cc1`, the AC50 was 12 µM (active).
In the case of `CCC(C)c1ccccc1O` (centres undefined), the outcome is reported as “inactive”.
In the case of `O=C(CCCN1CCC(O)(c2ccc(Cl)cc2)CC1)c1ccc(F)cc1`, the AC50 is reported as 73.6 µM (active).
In the case of `CCCCCCCCCCCCOS(=O)(=O)O`, the outcome is reported as “inactive”.
In the case of `CC(=O)Nc1ccc(O)cc1`, the outcome is reported as “inactive”.
In the case of `OCC(CO)(CBr)CBr`, the outcome is reported as “inactive”.
With `CCCCC=O` the outcome was “inactive”.
With `CCCCc1oc2ccccc2c1C(=O)c1cc(I)c(OCCN(CC)CC)c(I)c1` the AC50 was 57 µM (active).
In the case of `CN(Cc1cnc2nc(N)nc(N)c2n1)c1ccc(C(=O)N[C@@H](CCC(=O)O)C(=O)O)cc1`, the outcome is reported as “inactive”.
For `O=C1NS(=O)(=O)c2ccccc21`, the outcome was “inactive”.
With `Cc1[nH]nc2c1N=C(c1ccccc1Cl)c1cc([N+](=O)[O-])ccc1N2` the AC50 was 61.4 µM (active).
With `CN(C)CCOC(c1ccccc1)c1ccccc1` the outcome was “inactive”.
With `CCCCC(CC)C(=O)O` (centres undefined) the outcome was “inactive”.
With `O=C(c1ccccc1)c1ccccc1` the outcome was “inactive”.

Test system: not listed separately
Test: ATG_XTT_Cytotoxicity: Cytotoxicity Assessment in the Attagene TRANS-FACTORIAL HepG2 Assay (AID 2283584);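 for AC50: cells exposed to compound for 24 h before reading; active means loss of viability signal versus DMSO baseline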
Settings: not given
Summary of the method: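 Viability endpoint from XTT after 24 h chemical exposure of reporter-transfected human HepG2 liver cells; signal loss fitted relative to DMSO negative control.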
For `C=C(c1ccc(C(=O)O)cc1)c1cc2c(cc1C)C(C)(C)CCC2(C)C`, the AC50 was 25.3 µM (active).
In the case of `CCOC(=O)c1nc(C(Cl)(Cl)Cl)n(-c2ccc(Cl)cc2Cl)n1`, the outcome is reported as “inactive”.
For `CC1CCC(C(=O)O)CC1` (centres undefined), the outcome was “inactive”.
With `CCCCCCCCCCCCCCC` the outcome was “inactive”.
For `C=COC(=O)C(C)(C)CCCCCC`, the outcome was “inactive”.
With `CCOC(OCC)C(=O)c1ccccc1` the outcome was “inactive”.
For `N=C(N)c1ccc(OCCCCCOc2ccc(C(=N)N)cc2)cc1`, the outcome was “inactive”.
With `Cn1sccc1=O` the outcome was “inactive”.
With `CCC(C)c1ccccc1O` (centres undefined) the outcome was “inactive”.
With `O=C(CCCN1CCC(O)(c2ccc(Cl)cc2)CC1)c1ccc(F)cc1` the outcome was “inactive”.
With `C=Cc1ccc(O)c(OC)c1` the outcome was “inactive”.
With `CCO[Si](CCC1CCC2OC2C1)(OCC)OCC` (centres undefined) the outcome was “inactive”.
In the case of `CCCCCCCCCCCC[N+](C)(C)Cc1ccccc1`, the AC50 is reported as 24.2 µM (active) and 31.9 µM (active).
For `CC(=O)Nc1ccc(O)cc1`, the outcome was “inactive”.
With `CCCCC=O` the outcome was “inactive”.
For `CCCCc1oc2ccccc2c1C(=O)c1cc(I)c(OCCN(CC)CC)c(I)c1`, the outcome was “inactive”.
With `O=C1Cc2ccccc2N1c1c(Cl)cccc1Cl` the outcome was “inactive”.
For `C=CC(=O)OCCN(CC)CC`, the outcome was “inactive”.
For `CN(Cc1cnc2nc(N)nc(N)c2n1)c1ccc(C(=O)N[C@@H](CCC(=O)O)C(=O)O)cc1`, the outcome was “inactive”.
In the case of `CCCCCCCCC(C)=O`, the outcome is reported as “inactive”.
With `C/C=C/C(=O)C1=C(C)CCCC1(C)C` the outcome was “inactive”.
For `O=C1NS(=O)(=O)c2ccccc21`, the outcome was “inactive”.
With `Cc1[nH]nc2c1N=C(c1ccccc1Cl)c1cc([N+](=O)[O-])ccc1N2` the outcome was “inactive”.
In the case of `CCc1cccc(CC)c1N(COC)C(=O)CS(=O)(=O)O`, the outcome is reported as “inactive”.
For `CCCCN(C)C`, the outcome was “inactive”.
With `NNC(=O)CCCCC(=O)NN` the outcome was “inactive”.
With `CN(C)CCOC(c1ccccc1)c1ccccc1` the outcome was “inactive”.
With `Clc1ccc2c(Cl)ccnc2c1` the outcome was “inactive”.
In the case of `CCCCC(CC)C(=O)O` (centres undefined), the outcome is reported as “inactive”.
With `COc1ccc(C#N)cc1` the outcome was “inactive”.
With `c1cc[nH]c1` the outcome was “inactive”.
In the case of `O=C(c1ccccc1)c1ccccc1`, the outcome is reported as “inactive”.
